Screening data: PubChem, National Center for Advancing Translational Sciences (NCATS)
TDP43 rescue: qHTS of TDP-43 Inhibitors | TDP-43 expressing yeast growth rescue, BacTiter-Glo, 24 h | Potency, µM (series often up to 46.1 µM), hits mostly activators | actives 1.8% (n = 410,000); also: nearly all actives have a fitted effect of over 50% in size
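In this qHTS, compounds that restore growth of yeast expressing TDP-43 appear as activators. Cells (OD600=0.02, galactose medium, raffinose-pregrown) are incubated with compound 24 hr at 30 deg C and growth is quantified by BacTiter-Glo.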
LDHA inh: qHTS assay for inhibitors of human lactate dehydrogenase; actives 0.15% (n = 480,000); activity change, % (values are at about 110 or 230 µM); purified LDHA, NADH/diaphorase-resazurin fluorescence; active compounds read low; in the data active = activity change below about -30%; inconclusive = mostly about -25% to -30%
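Resorufin fluorescence (ex540/em590), read at 0 and 20 min after diaphorase/resazurin addition, reports the NADH left after a 5 min room-temperature reaction of 2 nM human LDH5 with 0.06 mM NADH and 0.2 mM pyruvate.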
FUS yeast rescue: qHTS for Suppressors of FUS Proteinopathy: Primary screen using FUS-linked yeast assay; Potency, µM (series often up to 76.6 µM), actives largely listed as activators; actives 0.24% (n = 390,000); S. cerevisiae FUS-expressing, growth rescue, OD600, 24 h; AID 1347120, 2019; also: nearly all actives have a fitted effect of over 55% in size
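Yeast expressing FUS under galactose induction, OD 0.005 in 2% galactose medium; compounds in a dilution series, 24 h at 30C. Growth rescue by absorbance at 600 nm; CP55940 positive control, DMSO negative.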
PTHR1 agonist: qHTS for PTHR1 Agonists: Primary Screen; Parathyroid hormone/parathyroid hormone-related peptide receptor (Homo sapiens), Q03431; HEK293 GP2 PTHR1 cells, GloSensor cAMP luminescence, 1 h; Potency, µM (highest dose often 115 µM), usual class: activators; actives 0.075% (n = 410,000); AID 743266, 2014; also: nearly all actives have a fitted effect of over 55% in size
Target sequence (Q03431 whole entry, looked up): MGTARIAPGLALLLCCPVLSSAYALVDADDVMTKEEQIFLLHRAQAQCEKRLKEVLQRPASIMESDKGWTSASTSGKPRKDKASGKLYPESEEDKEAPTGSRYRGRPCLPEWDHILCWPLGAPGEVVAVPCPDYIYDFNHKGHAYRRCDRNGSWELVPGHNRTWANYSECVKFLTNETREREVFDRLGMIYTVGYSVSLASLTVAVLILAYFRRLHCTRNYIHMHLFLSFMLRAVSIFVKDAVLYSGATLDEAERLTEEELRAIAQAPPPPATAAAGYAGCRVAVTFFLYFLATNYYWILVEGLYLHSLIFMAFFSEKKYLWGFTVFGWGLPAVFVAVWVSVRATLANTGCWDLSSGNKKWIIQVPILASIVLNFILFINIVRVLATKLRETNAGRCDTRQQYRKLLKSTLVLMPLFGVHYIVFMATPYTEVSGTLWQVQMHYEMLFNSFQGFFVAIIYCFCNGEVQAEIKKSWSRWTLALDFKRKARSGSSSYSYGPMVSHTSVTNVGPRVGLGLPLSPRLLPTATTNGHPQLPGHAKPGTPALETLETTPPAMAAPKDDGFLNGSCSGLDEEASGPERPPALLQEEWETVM
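HEK-293-derived GP2 cells expressing PTHR1 and a GloSensor cAMP reporter, 3,000/well, plated overnight, given luciferin plus IBMX (each 0.5 mM as added) for 1 h at 37 °C, then compound for 1 h at 37 °C. Luminescence was read after 15 min at room temperature.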
Abeta yeast res: qHTS for compounds that reverse cellular toxicity of Amyloid beta (A-beta) peptide in yeast: Primary Screen; Potency, µM (doses to about 46.1 µM), usual class: activators; actives 0.063% (n = 410,000); yeast expressing A-beta42, growth rescue, OD600, 48 h; response scale: 0% DMSO, 100% iron-clioquinol control; also: nearly all actives have a fitted effect of over 55% in size
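Yeast A-beta toxicity model in growth medium with pinned compounds, 48 h at 30 C; growth read as absorbance at 600 nm. Normalized to FeCl3/clioquinol equimolar mix (positive) and DMSO (negative).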
aSyn yeast inh: qHTS of alpha-syn Inhibitors; Yeast expressing alpha-synuclein, growth rescue, BacTiter-Glo, 24 h; Potency, µM (doses to about 46.1 µM), usual class: activators; actives 0.14% (n = 370,000); also: nearly all actives have a fitted effect of over 65% in size
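Readout is rescue of growth in alpha-synuclein-expressing yeast, so inhibitors of toxicity appear as activators. Growth after 24 hr at 30 deg C in galactose medium is quantified by luminescence.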
Hits are given with their value; [ ] = dose if it differs, or a comment. Most compounds without a hit are left out; they make up all but 1.9% or so of the library. Unless noted, calls follow the shape of the dose curve; as a rule, active = well fitted curve in the direction sought with a large enough effect; inconclusive = small, poorly fitted or top-dose-only effect, or another doubt; inactive = no such curve, though single readings can be large; an effect the other way counts as inactive or inconclusive.

What do the screens show for `CCN(CC)S(=O)(=O)c1ccc(OC(C)C)c(NC(=O)c2ccc(OC(F)F)c(OC)c2)c1`?
LDHA inh: inactive

Results for COc1ccc(F)cc1S(=O)(=O)n1nnc2ccccc21 ?
TDP43 rescue: 10µM; LDHA inh: inactive; FUS yeast rescue: inconclusive; PTHR1 agonist: inactive; Abeta yeast res: inactive; aSyn yeast inh: inconclusive

Results for Cc1ccc(SCC(=O)O/N=C(\N)c2cccnc2)cc1 ?
TDP43 rescue: 10µM; LDHA inh: inactive; FUS yeast rescue: inactive; PTHR1 agonist: inactive; Abeta yeast res: inactive; aSyn yeast inh: inactive

How did CC(C)(C)c1cc(NS(=O)(=O)c2ccc3c(c2)OCCO3)on1 do in these assays?
TDP43 rescue: 12.6µM; LDHA inh: inactive; FUS yeast rescue: inactive; PTHR1 agonist: inactive; Abeta yeast res: inconclusive; aSyn yeast inh: inactive

Results for COc1ccccc1/C=C/C(=O)C(C#N)c1ccc(C(F)(F)F)cn1 (stereo not given) ?
LDHA inh: inactive

Results for COc1cccc(Cn2c(=O)n(CC3CCC(C(=O)N4CCCCC4)CC3)c(=O)c3sccc32)c1 (stereo not given) ?
TDP43 rescue: inconclusive; LDHA inh: inactive; FUS yeast rescue: 20µM; PTHR1 agonist: inactive; Abeta yeast res: inactive

What do the screens show for `CCC(C)Sc1nc2c(c(=O)n1C)SC(C)C2` (stereo not given)?
TDP43 rescue: 17.8µM; LDHA inh: inactive; FUS yeast rescue: inactive; PTHR1 agonist: inactive; Abeta yeast res: inactive; aSyn yeast inh: inactive

How did COc1cccc2[nH]c(C(=O)NCC3CCCO3)cc12 (stereo not given) do in these assays?
TDP43 rescue: inactive; LDHA inh: inactive; FUS yeast rescue: inactive; PTHR1 agonist: inactive; Abeta yeast res: inactive; aSyn yeast inh: inactive

How did COc1ccccc1-n1cc(CN2CCc3onc(-c4ccc(Br)cc4)c3C2=O)nn1 do in these assays?
TDP43 rescue: inactive; LDHA inh: inactive; FUS yeast rescue: inactive; PTHR1 agonist: inactive; Abeta yeast res: inactive; aSyn yeast inh: inactive

Results for Nc1nc(-c2ccccc2)c(-c2ccccc2)s1 ?
TDP43 rescue: inactive; LDHA inh: inactive; FUS yeast rescue: inactive; PTHR1 agonist: inactive; Abeta yeast res: inactive; aSyn yeast inh: inactive

What do the screens show for `COc1cc2c(cc1OC)CN(c1nc(-c3cccnc3)nc3ccccc13)CC2`?
TDP43 rescue: 14.1µM; LDHA inh: inactive; FUS yeast rescue: inactive; PTHR1 agonist: inactive; Abeta yeast res: inactive; aSyn yeast inh: inactive

How did O=C1C=C(c2ccccc2)OC2(CCCC2)O1 do in these assays?
TDP43 rescue: inconclusive; LDHA inh: inactive; FUS yeast rescue: inactive; PTHR1 agonist: inactive; Abeta yeast res: inactive

How did COc1ccc(NS(=O)(=O)c2cccc3ccccc23)cc1 do in these assays?
TDP43 rescue: 11µM; LDHA inh: inactive; FUS yeast rescue: inactive; PTHR1 agonist: inactive; Abeta yeast res: inactive; aSyn yeast inh: inconclusive

Results for Cc1cccc(OCc2nnc(SCC(=O)c3ccccc3)o2)c1 ?
TDP43 rescue: 12.6µM; LDHA inh: inactive; FUS yeast rescue: inactive; PTHR1 agonist: inactive; Abeta yeast res: inactive; aSyn yeast inh: inactive

Results for COc1cccc(C2CC(c3cccs3)=NN2C(=O)c2ccco2)c1O (stereo not given) ?
TDP43 rescue: 25µM; LDHA inh: inactive; FUS yeast rescue: inactive; PTHR1 agonist: inactive; Abeta yeast res: inactive; aSyn yeast inh: inconclusive

How did CCOc1ccccc1NC(=O)Cc1coc2cc(C)ccc12 do in these assays?
TDP43 rescue: inactive; LDHA inh: inactive; FUS yeast rescue: inactive; PTHR1 agonist: inactive; Abeta yeast res: inactive; aSyn yeast inh: inactive

Results for Clc1nc(Nc2ccccc2)nc(Nc2ccccc2)n1 ?
TDP43 rescue: inactive; LDHA inh: inactive; FUS yeast rescue: inactive; PTHR1 agonist: inactive; Abeta yeast res: inactive; aSyn yeast inh: inactive

Results for CC1CCN(c2nc3ccc(C(=O)NCc4ccc(Cl)cc4)cc3s2)CC1 ?
TDP43 rescue: inactive; LDHA inh: inactive; FUS yeast rescue: inactive; PTHR1 agonist: inactive; Abeta yeast res: inactive

What do the screens show for `CCc1cccc(C)c1Nc1nc2ccccc2n2cnnc12`?
TDP43 rescue: inactive; LDHA inh: inactive; FUS yeast rescue: inactive; PTHR1 agonist: inactive; Abeta yeast res: inactive; aSyn yeast inh: inactive

How did CCOC(=O)c1cccc(N/C=C/C(=O)c2ccc(OC)c(OC)c2)c1 do in these assays?
TDP43 rescue: inconclusive; LDHA inh: inactive; FUS yeast rescue: inactive; PTHR1 agonist: inactive; Abeta yeast res: inactive; aSyn yeast inh: 14µM

What do the screens show for `Cc1onc(C(=O)NN)c1-c1csc(COc2ccc(Cl)cc2)n1`?
TDP43 rescue: 11.2µM; LDHA inh: inactive; FUS yeast rescue: inactive; PTHR1 agonist: inactive; Abeta yeast res: inactive; aSyn yeast inh: inactive

What do the screens show for `CCNc1ccc(S(=O)(=O)N(CC)CC)cc1NCc1c(F)cccc1Cl`?
LDHA inh: inactive

Results for CCc1nc(NCc2ccc3c(c2)OCO3)c2oc3ccccc3c2n1 ?
TDP43 rescue: 11µM; LDHA inh: inactive; FUS yeast rescue: inactive; PTHR1 agonist: inactive; Abeta yeast res: inactive; aSyn yeast inh: inactive

What do the screens show for `Clc1cccc(CNCCN2CCCC2)c1`?
LDHA inh: inactive

How did Fc1ccc2[nH]c3c(Cl)ncnc3c2c1 do in these assays?
TDP43 rescue: inconclusive; LDHA inh: inactive; FUS yeast rescue: inactive; PTHR1 agonist: inactive; Abeta yeast res: inactive; aSyn yeast inh: inactive

Results for CC(C)N(C(=O)[C@H]1CC(CC(=O)NCc2ccco2)C(=O)N2CCc3c([nH]c4ccccc34)[C@]12C)C(C)C (stereo not given in full) ?
TDP43 rescue: inactive; LDHA inh: inactive; FUS yeast rescue: inactive; PTHR1 agonist: inactive; Abeta yeast res: inactive; aSyn yeast inh: inactive

What do the screens show for `Cc1nnc(SCc2nc(N)nc(Nc3ccccc3)n2)s1`?
TDP43 rescue: inactive; LDHA inh: inactive; FUS yeast rescue: inactive; PTHR1 agonist: inactive; Abeta yeast res: inactive; aSyn yeast inh: inactive

Results for CCC(C)Nc1nc(N)c([N+](=O)[O-])c(NCc2ccccc2)n1 (stereo not given) ?
TDP43 rescue: 18µM; LDHA inh: inactive; FUS yeast rescue: inactive; PTHR1 agonist: inactive; Abeta yeast res: inactive; aSyn yeast inh: inactive

What do the screens show for `CCOC(=O)c1ccc(N=Cc2nc(-c3ccccc3)oc2OC(C)=O)cc1`?
TDP43 rescue: 16µM; LDHA inh: inactive; FUS yeast rescue: inactive; PTHR1 agonist: inactive; Abeta yeast res: inactive; aSyn yeast inh: inactive

What do the screens show for `O=C(COc1ccc(Cl)cc1)Nc1cccc2cccnc12`?
LDHA inh: inactive

Results for CCc1nc2c(OCC(=O)c3ccc(Cl)cc3Cl)cccn2c1N(C)C(=O)c1ccncc1 ?
TDP43 rescue: inactive; LDHA inh: inactive; FUS yeast rescue: inactive; PTHR1 agonist: inactive; Abeta yeast res: inactive; aSyn yeast inh: inactive
